The nature of the experiment: Rh110 fluorescence interference by putative Apaf-1 activators, confirmation, artefact control for Apaf-1 activator project, biochemical, 20 µM (AID 504616). Particulars: quenched caspase reaction, Ex480/Em540, at 20 µM.

The other results are listed elsewhere or left out. Values without a mark were called inactive.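 The calls were made as follows: active = mean activity change at or below -40% when tested at 20 µM; inactive = the rest.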

Turning to `CC1COc2ccccc2N1C(=O)c1cccnc1Cl` (stereo unspecified), the fluorescence interference (activity change) was 0.54%.

Take `Clc1cccc(-c2nc3nc4ccccc4nc3n2Cc2ccco2)c1`: the fluorescence interference (activity change) was 6.33%.

As to `COc1ccccc1OCC(=O)Nc1c2c(nn1-c1ccc(F)cc1)CS(=O)(=O)C2`, the fluorescence interference (activity change) was 9.44%.

Regarding `COC(CNC(=O)Cn1ncc2ccsc2c1=O)OC`, the fluorescence interference (activity change) is -3.81%.

For `COc1ccc(C2CC(c3ccccc3)Nc3ncnn32)cc1` (stereo unspecified), the fluorescence interference (activity change) was -9.02%.

With `Cc1nn(CC(=O)Nc2ccc(C#N)cc2)c(C)c1[N+](=O)[O-]`, the fluorescence interference (activity change) is -2.47%.

On to `CCOc1ccc(N=C2NC(=O)S/C2=C\c2ccc(O)cc2)cc1`, for which the fluorescence interference (activity change) is -1.26%.

`O=C(Nc1cccc(C(F)(F)F)c1)c1cnccn1`: the fluorescence interference (activity change) was 0.73%.

As for `O=C(CN1C(=O)C2C3C=CC(C3)C2C1=O)NCCc1ccccc1Cl` (stereo unspecified), the fluorescence interference (activity change) was -3.43%.

On to `CCOCCCNC(=O)c1c[nH]c2cc(C)ccc2c1=O`, for which the fluorescence interference (activity change) is 8.21%.

Turning to `Cc1ccc(S(=O)(=O)c2c(N)n(C)c3nc4ccccc4nc23)cc1`, the fluorescence interference (activity change) was -4.76%.

In the case of `CC(C)OCCCNC(=S)N1CCC(C(=O)c2ccc3c(c2)OCCO3)CC1`, the fluorescence interference (activity change) is 3.57%.

`O=C(CSc1ccc(-c2ccc(-n3cccn3)cc2)nn1)Nc1ccc([N+](=O)[O-])cc1`: the fluorescence interference (activity change) is 2.63%.

Turning to `Cc1ccc(Nc2nc(CSc3nnc(-c4ccncc4)n3-c3ccccc3C)cs2)cc1`, the fluorescence interference (activity change) is 11.6%.

In the case of `COc1ccc(C2c3ccc(O)cc3Oc3ncn(CCCO)c(=N)c32)cc1OC` (stereo unspecified), the fluorescence interference (activity change) is -0.45%.

Turning to `CCCC(=O)Nc1nc2ccc(NC(=O)c3c(F)c(F)c(OC)c(F)c3F)cc2s1`, the fluorescence interference (activity change) is 7.74%.

As for `N#CC1(C#N)C(C(=O)C23CC4CC(CC(C4)C2)C3)C12CCOCC2` (stereo unspecified), the fluorescence interference (activity change) was -0.76%.

Consider `Cc1cc(NC(=O)c2cccc(N3C(=O)CCC3=O)c2)no1`, for which the fluorescence interference (activity change) is 0.61%.

Take `CC(C)N1CCC(NC(=O)Nc2ccccc2)CC1`: the fluorescence interference (activity change) was -6.69%.

As to `C=CC1=C(C(=O)O)N2C(=O)[C@@H](NC(=O)/C(=N\OCC(=O)O)c3csc(N)n3)[C@H]2SC1`, the fluorescence interference (activity change) was 11.7%.

On to `O=C(Nc1cccc(-c2nc3ccccc3[nH]2)c1)c1ccc(C(=O)Nc2cccc(-c3nc4ccccc4[nH]3)c2)cc1`, for which the fluorescence interference (activity change) is 7.06%.

These data come from PubChem BioAssay AID504616 (Sanford-Burnham Center for Chemical Genomics, 2011).
